PubChem BioAssay (NCI)
About 79,000 compounds went through this panel and 15% of them were active in at least one assay; those are over-represented in the sample as a whole. Active and inactive are the calls of the source. Rule as the data show it: active = growth inhibition above about 70%; inactive = the rest.

Experiments:
[1] = NCI Yeast Anticancer Drug Screen. Data for the mec2-1 strain (AID 157); settings: S. cerevisiae mec2-1 strain, at 100.0 µM, stronger effect = higher value
Method in brief: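 Each compound was tested on mec2-1 yeast, a strain altered in DNA damage repair or cell cycle control. Growth inhibition is reported relative to vehicle.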

[2] = NCI Yeast Anticancer Drug Screen. Data for the rad14 strain (AID 159);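 also: 0% = growth of vehicle-treated control cultures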; settings: S. cerevisiae rad14 strain growth inhibition, stronger effect = higher value
Method in brief: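 Screen for anticancer potential: a yeast strain altered in DNA damage repair is grown with compound, and reduced growth is quantified against vehicle controls.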

[3] = NCI Yeast Anticancer Drug Screen. Data for the sgs1 mgt1 strain (AID 161);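 also: 0% = growth of cultures given vehicle only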; settings: S. cerevisiae sgs1 mgt1 strain, stronger effect = higher value
Method in brief: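 Genetically altered yeast, compound exposure, growth inhibition relative to vehicle.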

[4] = NCI Yeast Anticancer Drug Screen. Data for the CLN2oe strain (AID 163);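 also: 0% = growth of vehicle-only control cultures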; settings: S. cerevisiae CLN2oe strain, stronger effect = higher value
Method in brief: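 First, the altered yeast strain was treated with each compound; second, its growth was measured; finally, inhibition was derived by comparison with vehicle controls.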

[5] = NCI Yeast Anticancer Drug Screen. Data for the cln2 rad14 strain (AID 165);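 also: 0% = growth equal to vehicle treated cultures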; settings: S. cerevisiae cln2 rad14 strain, stronger effect = higher value
Method in brief: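 Test compounds were added to cln2 rad14 yeast cultures; inhibition of growth was then determined by comparison with vehicle treatment.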

[6] = NCI Yeast Anticancer Drug Screen. Data for the bub3 strain (AID 167); settings: S. cerevisiae bub3 mutant strain, stronger effect = higher value
Method in brief: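 Screening used yeast with an engineered genetic alteration affecting cell cycle control. Compound-exposed cultures were compared with vehicle cultures, and reduced growth was taken as inhibition.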

[7] = NCI Yeast Anticancer Drug Screen. Data for the wt2 strain (AID 169);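 also: 0% = growth of vehicle-treated yeast cultures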; settings: S. cerevisiae wt2 strain growth inhibition, stronger effect = higher value
Method in brief: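 The panel's yeast strains carry defined changes in DNA repair or cell cycle genes. Each strain is grown with compound, and growth loss is scored relative to vehicle.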

[8] = NCI Yeast Anticancer Drug Screen. Data for the mlh1 strain (AID 171);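 also: 0% = growth of vehicle-treated control cultures of the same strain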; settings: S. cerevisiae mlh1 strain growth inhibition, stronger effect = higher value
Method in brief: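 Inhibition values reflect reduced yeast growth in the presence of compound, referenced to vehicle controls, using a strain chosen for its alteration in DNA repair or cell cycle control.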

[9] = NCI Yeast Anticancer Drug Screen. Data for the sgs1 strain (AID 173);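 also: 0% = growth of vehicle-only control cultures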; settings: S. cerevisiae sgs1 mutant, stronger effect = higher value
Method in brief: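 Vehicle-treated cultures served as reference for growth inhibition of a yeast strain altered in DNA damage repair or cell cycle control after compound exposure.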

[10] = NCI Yeast Anticancer Drug Screen. Data for the mlh1 rad18 strain (AID 175); settings: S. cerevisiae mlh1 rad18 strain growth inhibition, stronger effect = higher value
Method in brief: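 Inhibition values reflect reduced growth of mutant yeast versus vehicle-treated controls following compound exposure; the mutations affect DNA damage repair.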

[11] = NCI Yeast Anticancer Drug Screen. Data for the rad18 strain (AID 177); settings: S. cerevisiae rad18 mutant growth inhibition, stronger effect = higher value
Method in brief: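 Steps: expose repair-mutant yeast to compound; measure growth; express as inhibition relative to vehicle control.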

[12] = at 5.0 µM (retest, dose inferred, filed as 0.5)
[13] = at 50.0 µM (retest, dose inferred, filed as 5.0)

Measured: growth inhibition

CCCCCCSc1nc(COC(=O)NC)c(COC(=O)NC)n1C
inactive: [2]; at 1.2 µM -3% | [2]; at 3.7 µM -4% | [2]; at 11.0 µM -4% | [2]; at 33.0 µM 28% | [3]; [12] 0% | [3]; [13] 5% | [3]; at 50.0 µM 19.9% | [4]; at 1.2 µM -2% | [4]; at 3.7 µM -5% | [4]; at 11.0 µM -3% | [4]; at 33.0 µM 20% | [5]; [12] -2% | [5]; [13] 57% | [6]; at 1.2 µM -4% | [6]; at 3.7 µM 0% | [6]; [12] -2% | [6]; at 11.0 µM -4% | [6]; at 33.0 µM 16% | [6]; [13] 45% | [6]; at 50.0 µM 44.2% | [7]; at 1.2 µM -3% | [7]; at 3.7 µM -14% | [7]; at 11.0 µM -4% | [7]; at 33.0 µM 33% | [8]; at 1.2 µM -1% | [8]; at 3.7 µM 0% | [8]; at 11.0 µM -2% | [8]; at 33.0 µM 32% | [9]; at 1.2 µM -4% | [9]; at 3.7 µM -3% | [9]; at 11.0 µM -6% | [9]; at 33.0 µM 59% | [10]; [12] -2% | [11]; at 1.2 µM -1% | [11]; at 3.7 µM -1% | [11]; at 11.0 µM -1% | [11]; at 33.0 µM 33%
active: [1] 99% | [2]; at 100.0 µM 99% | [4]; at 100.0 µM 97% | [5]; at 50.0 µM 72.8% | [6]; at 100.0 µM 99% | [7]; at 100.0 µM 99% | [8]; at 100.0 µM 99% | [9]; at 100.0 µM 99% | [10]; [13] 74% | [10]; at 50.0 µM 98.3% | [11]; at 100.0 µM 98%
